# Bioassay records (PubChem BioAssay)
# Only some compounds are listed: those with a hit (about 8% of all), similar ones and a draw of the others.
# KB-3-1 cytotox – KB-3-1 parental cell cytotoxicity; KB-3-1 viability, CellTiter-Glo ATP luminescence, 72 h; Potency, µM (top dose mostly 46.1 µM), most hits filed as cytotoxic; actives 1.4% (n = 400,000); also: nearly all actives have a fitted effect of over 60% in size
#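 Cytotoxicity measured as CellTiter-Glo luminescence after 72 h at 37 C. Compound titrations were pinned onto drug-naive KB-3-1 parental adenocarcinoma cells grown in DMEM with 10% FBS, and normalized data fitted to concentration-response curves.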
# KB-V1 cytotox – kills drug-selected multidrug resistant KB-V1 cells; KB-V1 MDR cells viability, CellTiter-Glo, 72 h; Potency, µM (titrated, usually from 46.1 µM), actives largely listed as cytotoxic; actives 3.4% (n = 400,000); AID 1347076; also: nearly all actives have a fitted effect of over 60% in size
#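 KB-V1, DMEM (no phenol red) + 10% FBS; cpd pin-transferred, titration series; 72 h, 37 degrees C; CellTiter-Glo, luminescence. Data normalized, curve-fit.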
# MCF10A rereplic – induces DNA re-replication in MCF 10a normal breast cells | Potency, µM (top dose mostly 46.1 µM), most hits filed as activators | MCF 10A DNA re-replication, Hoechst nuclear intensity, 48 h | actives 2.9% (n = 350,000); also: nearly all actives have a fitted effect of over 50% in size
# HT1080NT lethal – kills 2HG-producing HT-1080-NT fibrosarcoma cells. HT-1080-NT fibrosarcoma viability, CellTiter-Glo ATP luminescence, 48 h. Potency, µM (highest dose often 46.1 µM), usual class: cytotoxic. actives 1.6% (n = 360,000);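 also: NT is the 2HG producing partner of a matched IDH1 knockdown line; nearly all actives have a fitted effect of over 55% in size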
#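 HT-1080-NT; 750 cells/well; 5% FBS RPMI; 48 h compound, 37 degrees C; CellTiter-Glo luminescence; curve fitting and curve-class assignment.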
# SW480 rerep – DNA re-replication induction in SW480 cells; actives 1.8% (n = 340,000); Potency, µM (doses to about 46.1 µM), usual class: activators; SW480 DNA re-replication, Hoechst DNA content imaging, 48 h; AID 624297; also: nearly all actives have a fitted effect of over 55% in size
#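 Hoechst fluorescence of nuclei (405 nm excitation, 500-530 nm emission) measured by plate-scanning imager after 48 hr compound exposure at 37 C; re-replication scored as increased number of nuclei with elevated intensity.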
# HT1080 IDH1KD tx – kills HT-1080 cells with IDH1 knockdown. HT-1080 IDH1 knockdown viability, ATP luminescence, 48 h. Potency, µM (top dose mostly 46.1 µM), hits mostly cytotoxic. actives 2% (n = 360,000)
#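 CellTiter-Glo luminescence after 48 h compound exposure at 37 degrees C of IDH1-knockdown HT-1080 cells in 5% FBS RPMI. %Activity scaled between DMSO wells and cell-free media wells, with curves fitted and assigned curve classes.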
# Hits are given with their value; i = inactive; ? = inconclusive; nt = not tested or not shown. Calls follow the shape of the dose curve; as a rule, active = well fitted curve in the direction sought with a large enough effect; inconclusive = small, poorly fitted or top-dose-only effect, or another doubt; inactive = no such curve, though single readings can be large; an effect the other way counts as inactive or inconclusive.
SMILES,KB-3-1 cytotox,KB-V1 cytotox,MCF10A rereplic,HT1080NT lethal,SW480 rerep,HT1080 IDH1KD tx
CC(C)CSc1ccccc1NC(=O)c1sc2nc(-c3ccncc3)ccc2c1N,i,i,nt,nt,nt,nt
COc1ccc2[nH]cc(C(=O)CCl)c2c1,12µM,?,21µM,5.8µM,?,7.3µM
O=C1NC(=Nc2ccccc2Cl)S/C1=C\c1cccc([N+](=O)[O-])c1,?,i,?,?,i,i
CCN(CC)CCn1c(NC(=O)c2ccccc2O)nc2ccccc21,?,?,i,i,i,i
COc1ccc(Br)cc1C1C(C(=O)Nc2ccc(C)cc2C)=C(C)Nc2ncnn21 (stereo not given),i,i,nt,nt,nt,nt
Cc1ccc(/C=C/C(=O)c2c(C)cc(C)[nH]c2=O)cc1,?,?,?,?,?,10µM
COc1ccc(-c2ccc(CCC(=O)O)n2-c2ccccc2C(F)(F)F)cc1,18µM,i,nt,nt,nt,nt
CCOC(=O)c1c(N2C(=O)C=CC2=O)sc(C)c1C,i,i,2.91µM,3.98µM,9.2µM,5.01µM
Cc1cccc(CN2CCC(CNC(=O)c3c(C)oc4ncnc(N5CCCCC5)c34)CC2)c1,i,i,nt,nt,nt,nt
CCN(CC)C(=O)c1csc([C@@H]2O[C@H](CO)[C@H](O)[C@H](O)[C@H]2O)n1,i,i,nt,i,nt,i
COC(=O)C(=Cc1ccc(-c2ccsc2C(=O)OC)o1)C(=O)OC,?,i,26µM,?,5.8µM,21µM
COc1ccc(NC2CCCN(C(=O)COc3ccc(Cl)cc3C)C2)cc1OC (stereo not given),i,7.3µM,i,i,i,i
CCOC(=O)c1c(NC(=O)CCN2CCOCC2)sc(C)c1-c1ccccc1,i,i,?,i,i,i
O=C(CSc1ncccn1)N/N=C/c1cccs1,i,i,0.52µM,i,?,i
COc1cccc(NC(=O)c2ccccc2Br)c1,i,i,i,i,i,i
Cc1noc(C)c1NC(=O)N(C)C[C@@H]1OCc2ccccc2-c2c(n(C)c3ccccc23)C(=O)N([C@H](C)CO)C[C@H]1C,?,i,nt,i,nt,i
COC(=O)c1ccc(COc2ccccc2/C=C(\C#N)C(=O)Nc2ccc(C)cc2)cc1,i,i,?,i,i,i
CCOCCCNC(=O)C(c1ccccc1)N(Cc1ccc2c(c1)OCO2)C(=O)c1ccc(NC(C)=O)cc1 (stereo not given),i,?,nt,nt,nt,nt
N#C/C(=C(/O)c1ccc(C(=O)c2ccccc2)cc1)c1nc2ccccc2[nH]1,i,i,i,i,23.1µM,i
Cc1ccc(S(=O)(=O)CCC(=O)OCC(=O)Nc2cccc(S(=O)(=O)N3CCCCC3)c2)cc1,i,i,nt,i,nt,i
CCOc1ccc(Nc2nc(NCCN3CCOCC3)nc(OC)n2)cc1,i,18µM,i,i,i,i
O=C(Nc1cc(N2CCOCC2)ncn1)c1ccc(F)cc1,16.4µM,i,i,i,i,i
C(/Oc1ccccc1)=C1\Nn2c(nnc2-c2cc(-c3ccccc3)n[nH]2)S1,?,i,nt,nt,nt,nt
Cc1cccc(NC(=O)CCCCCn2c(=O)[nH]c3ccsc3c2=O)c1,i,i,nt,nt,nt,nt
Cc1ccc(C(=O)N/N=C(/CC(=O)c2cccs2)C(F)(F)F)cc1,?,?,18µM,26µM,i,?
SMILES,KB-3-1 cytotox,KB-V1 cytotox,MCF10A rereplic,HT1080NT lethal,SW480 rerep,HT1080 IDH1KD tx
COc1cc(O)ccc1-c1nc2cc(C)ccn2c1Nc1ccccc1C,i,?,nt,nt,nt,nt
CCCC(=O)Nc1ccccc1Sc1ncnc2scc(-c3ccccc3)c12,i,?,?,i,i,i
O=C(CCCc1nc2ccccc2s1)N1CCN(S(=O)(=O)c2cccs2)CC1,i,23µM,?,i,i,i
O=C(NC1CCCCC1)C(c1ccncc1)n1c(=O)c(-c2cc3ccccc3[nH]2)nc2ccccc21 (stereo not given),21µM,16µM,nt,?,nt,?
COc1cccc(N(C)C(=S)Oc2ccc3c(c2)CCCC3)n1,nt,nt,i,nt,i,nt
CCOC(=O)Nc1ccc2c(c1)N(C(=O)CN(CC)CC)c1ccccc1C=C2,i,?,12µM,i,i,i
Cc1ccccc1C(=O)NNC(=O)CCCCC(=O)NNC(=O)c1ccccc1C,i,i,i,i,i,i
CN(C)c1ccc(C(=O)Nc2nc3c(s2)CCCC3)cc1,i,i,i,i,i,i
CCC(=O)N1c2ccc(S(=O)(=O)N3CCN(c4ccc([N+](=O)[O-])cc4)CC3)cc2CC1C (stereo not given),i,i,i,?,i,6.51µM
Cc1nn(CC(=O)NCc2ccc(Cl)cc2)c(C)c1[N+](=O)[O-],i,i,i,i,?,i
Cc1cc(=O)[nH]c(N/N=C/c2cn(CCC#N)nc2-c2ccccc2)n1,i,i,i,i,i,i
CCCCCCc1cc2cc(C(=O)OCC)c(=O)oc2cc1O,i,i,?,i,1.3µM,i
Fc1ccccc1-n1c(-c2ccc3ccccc3n2)n[nH]c1=S,i,i,i,i,?,i
O=C(Nc1ccc(-c2nc3ccccc3[nH]2)cc1)c1ccc(C(F)(F)F)cc1,i,i,nt,nt,nt,nt
COc1cccc(CNC(=O)CCn2cccn2)c1,i,i,nt,nt,nt,nt
CC(=O)Nc1ccc(S(=O)(=O)N2CCN(c3nc(NC4CCCC4)c4ccccc4n3)CC2)cc1,?,?,?,18µM,?,?
CCCc1nc2c3ccccc3ccn2c1Cc1cccc(Cl)c1,i,i,nt,25.9µM,nt,?
COc1ccccc1CN(C)CC(=O)Nc1ccccc1-c1ccccc1,i,?,?,i,i,i
CCCCc1cc(=O)oc2cc(C)c(CN3CCCC3)c(O)c12,i,18µM,?,?,i,i
O=C(/C=C/c1ccccc1Cl)NCCc1ccccc1,i,16µM,i,i,i,i
CC(=O)c1cccc(-c2ccnc3c2CC(C(=O)Nc2ccc(F)c(Cl)c2)O3)c1 (stereo not given),?,21µM,nt,?,nt,?
Cc1c(C(=O)NCc2cccc([N+](=O)[O-])c2)sc(=O)n1Cc1ccc(F)cc1,i,?,nt,i,nt,i
